Source: PubChem BioAssay (Tox21)
Several values for one entry are separate records, joined by “and”; a condition that tells them apart may be missing. Equal entries are not always repeated. Inconclusive results are not listed. Where a call stands in place of a potency, no number is given. More than one record can exist for a structure, and the calls need not agree. Activity calls are given as the source filed them. Unless noted, the call rests on the fitted dose curve; in most records, active means well fitted curve in the direction sought with a large enough effect in the repeat runs; inconclusive means weak or mixed curves; inactive means no such curve, though single readings can be large; an effect the other way counts as inactive or inconclusive.

How the values were obtained:
[1] = qHTS assay to identify small molecule agonists of the estrogen receptor alpha (ER-alpha) signaling pathway in the presence of an antagonist - cell viability counter screen (AID 1259386);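 further: cells exposed to compounds for 22 h at 37 °C before the viability read; nearly all actives have a fitted effect of over 30% in size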; further: potency means the concentration at half of the fitted maximal effect
Outline: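 Using estrogen-depleted VM7Luc4E2 cells, the 15-concentration compound series was applied together with 10.0nM ICI-182,780 and incubated 22hr at 37C/5% CO2. Cell viability was then scored by CellTiter-Fluor.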

[2] = target: Progesterone receptor (Homo sapiens) (UniProt P06401); test: qHTS assay to identify small molecule agonists of the progesterone receptor (PR) signaling pathway (AID 1346784; calls by dose curve; further: nearly all actives have a fitted effect of over 30% in size)
Sequence of Progesterone receptor (Homo sapiens) (P06401 whole entry, looked up): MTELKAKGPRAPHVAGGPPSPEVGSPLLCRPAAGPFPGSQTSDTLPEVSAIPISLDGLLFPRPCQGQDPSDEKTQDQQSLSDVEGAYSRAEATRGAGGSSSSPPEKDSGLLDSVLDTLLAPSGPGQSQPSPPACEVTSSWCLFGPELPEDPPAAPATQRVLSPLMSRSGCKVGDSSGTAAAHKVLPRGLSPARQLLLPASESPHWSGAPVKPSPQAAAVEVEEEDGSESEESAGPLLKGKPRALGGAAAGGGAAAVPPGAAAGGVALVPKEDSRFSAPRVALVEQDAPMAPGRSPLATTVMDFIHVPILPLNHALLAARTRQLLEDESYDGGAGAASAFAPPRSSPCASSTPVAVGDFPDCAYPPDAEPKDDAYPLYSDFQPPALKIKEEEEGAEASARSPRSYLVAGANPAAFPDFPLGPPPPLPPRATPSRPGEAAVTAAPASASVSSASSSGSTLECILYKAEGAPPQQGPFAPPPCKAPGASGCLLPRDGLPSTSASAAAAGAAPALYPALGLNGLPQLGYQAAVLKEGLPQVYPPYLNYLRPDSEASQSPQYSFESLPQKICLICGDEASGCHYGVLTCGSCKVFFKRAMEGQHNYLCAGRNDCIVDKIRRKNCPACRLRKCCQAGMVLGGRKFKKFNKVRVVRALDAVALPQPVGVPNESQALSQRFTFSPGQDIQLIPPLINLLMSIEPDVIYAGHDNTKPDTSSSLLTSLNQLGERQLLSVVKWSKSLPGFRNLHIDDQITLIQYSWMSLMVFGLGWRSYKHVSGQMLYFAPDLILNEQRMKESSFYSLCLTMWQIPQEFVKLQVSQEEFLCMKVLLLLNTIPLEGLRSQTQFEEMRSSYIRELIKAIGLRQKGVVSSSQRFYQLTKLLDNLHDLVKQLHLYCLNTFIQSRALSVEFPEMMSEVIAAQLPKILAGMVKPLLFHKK
Outline: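 PR-UAS-bla HEK 293T cells (beta-lactamase reporter under UAS) in 2% charcoal-stripped FBS, dosed with 23 nL compound after 6 hr, incubated 16hr at 37C. LiveBLAzer B/G FRET substrate added, fluorescence read after 2 hours.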

[3] = target: Progesterone receptor (Homo sapiens) (UniProt P06401); test: qHTS assay to identify small molecule antagonists of the progesterone receptor (PR) signaling pathway (AID 1346795; active means well fitted inhibition curve with a large enough effect in the signal ratio in the repeat runs, not every such curve was filed as active; the % refers to the signal ratio; further: potency means the concentration at half of the fitted maximal effect)
Outline: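 PR-UAS-bla HEK293T cells with beta-lactamase reporter under UAS control, in 2% charcoal-stripped FBS, treated with compounds plus 1 nM promegestone (R5020, final) for 16 hr at 37C. Read-out: FRET beta-lactamase substrate fluorescence after 2 hr at room temperature.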

[4] = qHTS assay to identify small molecule antagonists of the progesterone receptor (PR) signaling pathway - cell viability counter screen (AID 1346798); further: series mostly up to about 92 µM; nearly all actives have a fitted effect of over 50% in size
Outline: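 PR-UAS-bla HEK293T cells, 3,000/well in 2% charcoal-stripped FBS medium, dosed with compounds plus R5020 agonist and incubated 16 h at 37C. Viability then measured in the same wells by CellTiter-Glo luminescence after 30 min at RT.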

[5] = qHTS assay to identify small molecule agonists of the progesterone receptor (PR) signaling pathway - cell viability counter screen (AID 1346799; calls by dose curve; further: nearly all actives have a fitted effect of over 45% in size)
Outline: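 Counter screen in the PR-UAS-bla HEK293T wells (2% charcoal-stripped FBS, 16 h compound exposure at 37 C) after the bla read. CellTiter-Glo added, 30 min at room temperature, luminescence read as cell viability.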

[6] = qHTS assay to identify small molecule antagonists of the TGF-beta/Smad signaling pathway - cell viability counter screen (AID 1346824); further: nearly all actives have a fitted effect of over 50% in size
Outline: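 Cytotoxicity counter-screen run in the same wells as the beta-lactamase Smad reporter read: CellTiter-Glo luminescence after 30 min at room temperature. HEK 293T SBE-bla cells had 5 hr compound exposure at 37 C with TGF-beta1 (0.25 ng/mL stock).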

[7] = qHTS assay to identify small molecule agonists of the TGF-beta/Smad signaling pathway - cell viability counter screen (AID 1346829); further: top concentration of the series differs between compounds; nearly all actives have a fitted effect of over 45% in size
Outline: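 Compound-treated SBE-bla HEK 293T cells (5 hr, 37 C) were assessed for viability with CellTiter-Glo in parallel with the reporter read.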

[8] = target: Thyrotropin-releasing hormone receptor (Homo sapiens) (UniProt P34981); test: qHTS assay to identify small molecule antagonists of the thyrotropin-releasing hormone receptor (TRHR) signaling pathway (AID 1346877; active means well fitted inhibition curve with a large enough effect in the repeat runs, not every such curve was filed as active; further: series mostly up to about 51 µM)
Sequence of Thyrotropin-releasing hormone receptor (Homo sapiens) (P34981 whole entry, looked up): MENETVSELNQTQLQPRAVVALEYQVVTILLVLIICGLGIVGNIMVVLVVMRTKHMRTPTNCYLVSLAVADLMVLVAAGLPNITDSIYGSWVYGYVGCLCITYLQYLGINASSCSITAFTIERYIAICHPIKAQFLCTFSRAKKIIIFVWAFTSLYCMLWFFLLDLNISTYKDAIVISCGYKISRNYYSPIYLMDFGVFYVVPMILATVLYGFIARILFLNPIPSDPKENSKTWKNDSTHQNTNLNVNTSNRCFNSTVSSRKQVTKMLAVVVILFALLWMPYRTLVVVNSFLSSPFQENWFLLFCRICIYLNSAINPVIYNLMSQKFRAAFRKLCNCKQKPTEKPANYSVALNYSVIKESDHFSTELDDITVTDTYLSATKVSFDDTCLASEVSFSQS
Outline: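 Calcium signal in dye-loaded TRHR/HEK293 cells; compounds added 5 min before TRH (1 nM final); fluorescence monitored 3 min at 1 s steps.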

[9] = target: Thyrotropin-releasing hormone receptor (Homo sapiens) (UniProt P34981); test: qHTS assay to identify small molecule agonists of the thyrotropin-releasing hormone receptor (TRHR) signaling pathway (AID 1346891; calls by dose curve; further: series mostly up to about 58 µM)
Outline: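 HEK293 cells expressing TRHR plated 18 h at 37 C/5% CO2, calcium dye-loaded 2 h at 37 C, then compound added (agonist mode); kinetic calcium fluorescence read 3 min at 1 s intervals; 15 concentrations in triplicate.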

[10] = Human pregnane X receptor (PXR) small molecule agonists, qHTS cell viability counter screen (AID 1346977); further: nearly all actives have a fitted effect of over 50% in size; further: potency means the concentration at half of the fitted maximal effect
Outline: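 PXR-Luc HepG2 cells (2,000/well, 5% charcoal-stripped FBS) preincubated 5 hr, then exposed to compounds 24 hr at 37 C. Viability read in the same wells by CellTiter-Fluor fluorescence, reagent added at 23 hr, 1 hr incubation.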

[11] = Caspase-3/7 induction in HepG2 cells by small molecules, qHTS assay (AID 1346978); further: nearly all actives have a fitted effect of over 15% in size
Outline: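 Caspase-3/7 induction was measured by Caspase-Glo 3/7 luminescence (30 min, room temperature) after a 17 hr compound exposure of wild-type HepG2 cells seeded at 2,000 per well and pre-incubated 5 hr.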

[12] = Caspase-3/7 induction in CHO-K1 cells by small molecules, qHTS cell viability counter screen (AID 1346979); further: nearly all actives have a fitted effect of over 35% in size; further: potency means the concentration at half of the fitted maximal effect
Outline: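 Wild-type CHO-K1 cells (1,500/well) treated with compound after 5 h plating; after 16 h at 37C, viability read as CellTiter-Fluor fluorescence following 1 h reagent incubation, in the same wells as the caspase read.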

[13] = Caspase-3/7 induction in HepG2 cells by small molecules, qHTS cell viability counter screen (AID 1346981); further: series mostly up to about 92 µM; nearly all actives have a fitted effect of over 30% in size
Outline: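 After a 5-hr attachment period at 37 C and 5% CO2, wild-type HepG2 cells received compounds in DMSO. Sixteen hours later CellTiter-Fluor was dispensed and the fluorescent signal quantified after a further hour.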

[14] = target: Nuclear receptor subfamily 1 group I member 2 (Homo sapiens) (UniProt O75469); test: Human pregnane X receptor (PXR) small molecule agonists, qHTS assay (AID 1346982); further: nearly all actives have a fitted effect of over 35% in size; further: potency means the concentration at half of the fitted maximal effect
Sequence of Nuclear receptor subfamily 1 group I member 2 (Homo sapiens) (O75469 whole entry, looked up): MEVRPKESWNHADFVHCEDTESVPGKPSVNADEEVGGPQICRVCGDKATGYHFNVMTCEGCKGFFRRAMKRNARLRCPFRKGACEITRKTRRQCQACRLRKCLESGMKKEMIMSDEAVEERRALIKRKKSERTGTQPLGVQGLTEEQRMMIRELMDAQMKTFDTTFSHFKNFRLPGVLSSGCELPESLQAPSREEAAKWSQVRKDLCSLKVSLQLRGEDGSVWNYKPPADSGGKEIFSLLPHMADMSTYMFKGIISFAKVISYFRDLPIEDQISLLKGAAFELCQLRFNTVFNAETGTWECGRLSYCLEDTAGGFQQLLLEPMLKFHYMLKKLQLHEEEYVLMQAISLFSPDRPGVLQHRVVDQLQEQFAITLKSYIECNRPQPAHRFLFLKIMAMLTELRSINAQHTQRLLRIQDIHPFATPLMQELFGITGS
Outline: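 Tox21 qHTS; PXR-Luc HepG2; compounds pinned from DMSO; 24 hr, 37 C; ONE-Glo luciferase detection, 30 min room temperature.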

[15] = target: Cytochrome P450 2D6 (Homo sapiens) (UniProt P10635); test: Cytochrome P450 Family 2 Subfamily D Member 6 (CYP2D6) small molecule antagonists: luciferase reporter qHTS assay (AID 1671196); further: nearly all actives have a fitted effect of over 50% in size; further: potency means the concentration at half of the fitted maximal effect
Sequence of Cytochrome P450 2D6 (Homo sapiens) (P10635 whole entry, looked up): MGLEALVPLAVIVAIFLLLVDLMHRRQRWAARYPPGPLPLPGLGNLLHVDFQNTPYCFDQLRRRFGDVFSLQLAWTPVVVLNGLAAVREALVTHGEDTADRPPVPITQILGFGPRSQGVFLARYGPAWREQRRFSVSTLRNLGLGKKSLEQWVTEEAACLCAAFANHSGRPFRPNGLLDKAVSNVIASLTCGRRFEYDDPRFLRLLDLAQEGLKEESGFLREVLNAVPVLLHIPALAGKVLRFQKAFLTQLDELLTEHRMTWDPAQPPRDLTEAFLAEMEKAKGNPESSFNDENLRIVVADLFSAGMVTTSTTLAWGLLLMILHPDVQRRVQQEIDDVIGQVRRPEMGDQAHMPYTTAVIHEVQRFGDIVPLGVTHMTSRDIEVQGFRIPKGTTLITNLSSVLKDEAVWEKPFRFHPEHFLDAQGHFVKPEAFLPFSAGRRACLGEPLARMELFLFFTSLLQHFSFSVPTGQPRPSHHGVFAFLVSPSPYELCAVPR
Outline: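 Room-temperature luminescent CYP2D6 activity assay: compound preincubated 10 min with enzyme–substrate mix, NADPH-initiated reaction 1 h, detection reagent 20 min before reading.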

[16] = qHTS assay to identify small molecule agonists of the TGF-beta/Smad signaling pathway (AID 1346859; active means well fitted activation curve with a large enough effect in the signal ratio in the repeat runs, not every such curve was filed as active; the % refers to the signal ratio; further: series mostly up to about 77 µM)
Outline: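 SBE-bla HEK293T cells plated overnight, then compound exposure for 5 h at 37 C. Beta-lactamase reporter read with LiveBLAzer B/G FRET substrate after 2 h at room temperature, fluorescence at 405 nm excitation, 460/530 nm emission.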

[17] = Caspase-3/7 induction in CHO-K1 cells by small molecules, qHTS assay (AID 1346980); further: nearly all actives have a fitted effect of over 15% in size; further: potency means the concentration at half of the fitted maximal effect
Outline: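 Luminescent Caspase-Glo 3/7 read (30min, room temperature) quantified apoptosis induction. Cells were wild-type CHO-K1, treated with compound for 17hr at 37 C and 5% CO2.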

[18] = target: Nuclear receptor subfamily 1 group I member 2 (Rattus norvegicus) (UniProt Q9R1A7); test: Rat pregnane X receptor (rPXR) activation by small molecules, qHTS assay (AID 1346983); conditions: rPXR luciferase reporter cells, One-Glo luminescence, 24 h; stronger effect = higher value; further: nearly all actives have a fitted effect of over 20% in size
Sequence of Nuclear receptor subfamily 1 group I member 2 (Rattus norvegicus) (Q9R1A7 whole entry, looked up): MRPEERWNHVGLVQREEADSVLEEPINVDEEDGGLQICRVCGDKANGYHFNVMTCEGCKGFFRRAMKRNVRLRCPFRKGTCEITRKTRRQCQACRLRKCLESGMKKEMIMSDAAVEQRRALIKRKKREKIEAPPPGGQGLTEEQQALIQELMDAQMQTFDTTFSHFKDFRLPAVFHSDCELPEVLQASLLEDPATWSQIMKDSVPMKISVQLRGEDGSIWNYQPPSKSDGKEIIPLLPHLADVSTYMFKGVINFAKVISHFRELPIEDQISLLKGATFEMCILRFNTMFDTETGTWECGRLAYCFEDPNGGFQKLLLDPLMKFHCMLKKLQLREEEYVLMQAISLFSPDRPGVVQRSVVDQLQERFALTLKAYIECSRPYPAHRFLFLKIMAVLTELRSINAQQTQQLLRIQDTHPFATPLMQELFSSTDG
Outline: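 Luminescent readout (One-Glo luciferase, 30 min room temperature) followed 24 hr compound treatment at 37 C of rPXR cells plated 2,000 per well and preincubated 5hr; qHTS format with compounds delivered in DMSO.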

[19] = target: Nuclear receptor subfamily 1 group I member 2 (Homo sapiens) (UniProt O75469); test: Human pregnane X receptor (PXR) activation by small molecules, qHTS assay (AID 1346985); further: nearly all actives have a fitted effect of over 40% in size
Outline: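 DPX-2 cells (HepG2 co-transfected with a PXR response element and a CYP3A4-promoter luciferase construct) were seeded at 2,000 per well, rested 5 hr at 37C, then exposed to DMSO-dissolved compounds for 24 hr. Activation was read as luciferase luminescence.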

SMILES | Potency [1] | Potency [2] | Potency [3] | Potency [4] | Potency [5] | Potency [6] | Potency [7] | Potency [8] | outcome [9] | Potency [10] | Potency [11] | Potency [12] | Potency [13] | Potency [14] | Potency [15] | Potency [16] | Potency [17] | max activation [18] | outcome [19]
Cc1ccc(C)c(S(=O)(=O)O)c1 | inactive | inactive | inactive | inactive | inactive | inactive | inactive | inactive | inactive | inactive | inactive | inactive | inactive | inactive | 64.4 µM (active) and inactive |  |  |  | 
O=C1CCCCCCCCCCC1 | inactive | inactive | inactive | inactive |  | inactive | inactive |  |  | inactive | inactive | inactive | inactive | inactive | inactive | inactive | inactive |  | 
Cc1cccc(C)c1[N+](=O)[O-] | inactive | inactive | inactive | inactive | inactive | inactive | inactive | inactive | inactive | inactive | inactive | inactive | inactive | inactive | inactive | inactive |  |  | 
O=Cc1ccc(CO)o1 | inactive | inactive | inactive | inactive | inactive | inactive | inactive |  | inactive | inactive | inactive | inactive | inactive | inactive |  |  |  |  | 
NC1CCCCC1N (stereo unspecified) | inactive | inactive | inactive | inactive | inactive | inactive | inactive |  |  | inactive | inactive | inactive | inactive |  |  | inactive | inactive |  | 
CCOC(=O)CC(=O)OCC | inactive | inactive | inactive |  |  | inactive | inactive |  | inactive | inactive | inactive | inactive | inactive | inactive | inactive | inactive | inactive |  | 
CC(C=O)Cc1ccc(C(C)(C)C)cc1 (stereo unspecified) |  | inactive | inactive | inactive | inactive | inactive | inactive |  | inactive | inactive | inactive | inactive | inactive | inactive |  | inactive | inactive |  | 
CC(=O)c1nccs1 | inactive | inactive | inactive |  | inactive | inactive | inactive | inactive |  | inactive | inactive | inactive | inactive | inactive | inactive | inactive |  |  | 
COc1c2ccoc2cc2oc(=O)ccc12 | inactive | inactive | 15.7 µM (active) |  | inactive | inactive | inactive |  |  | inactive | inactive | inactive | inactive | 55.7 µM (active) and 21.7 µM (active) | 4.08 µM (active) and inactive |  | inactive |  | 
Clc1cccc(Cl)c1NC1=NCCN1 | inactive | inactive | inactive |  | inactive | inactive | inactive |  |  | inactive | inactive | inactive | inactive |  |  | inactive |  |  | 
CCc1cccc(O)c1 |  | inactive | inactive | inactive | inactive | inactive | inactive |  | inactive | inactive | inactive | inactive | inactive | inactive |  | inactive |  |  | 
CCCOC(=O)NCCCN(C)C | inactive |  |  | inactive | inactive | inactive | inactive |  |  | inactive | inactive | inactive | inactive | inactive |  |  |  |  | 
CC(COCC(C)OC(=O)c1ccccc1)OC(=O)c1ccccc1 (stereo unspecified) | inactive | inactive |  | inactive |  | inactive | inactive | inactive |  | inactive | inactive | inactive | inactive | inactive |  |  | inactive |  | 
CS(=O)(=O)c1ccc(Cl)cc1 | inactive | inactive | inactive |  |  | inactive | inactive |  |  | inactive | inactive | inactive | inactive | inactive |  | inactive | inactive |  | 
c1cnc2c(c1)ccc1cccnc12 | 5.5 µM (active) | inactive | 309 nM (active) and 306 nM (active) |  |  | inactive | inactive |  |  | 1.26 µM (active) | inactive | 4.37 µM (active) and 6.11 µM (active) and 9.69 µM (active) | inactive | 2.76 µM (active) and 10.9 µM (active) and 24.3 µM (active) |  |  | 978 nM (active) and 1.37 µM (active) and inactive |  | 
CCN(CC)CCNC(=O)c1ccc(N)cc1 | inactive | inactive | inactive |  | inactive |  | inactive |  |  | inactive | inactive | inactive | inactive |  |  | inactive | inactive |  | 
CCOC(=O)c1ccc(O)cc1 | inactive | inactive | inactive |  |  | inactive | inactive | inactive | inactive | inactive | inactive | inactive | inactive | inactive |  |  | inactive | -2.61% (inactive) | inactive
COc1ccc([C@@H]2CC(=O)c3c(O)cc(O[C@@H]4O[C@H](CO[C@@H]5O[C@@H](C)[C@H](O)[C@@H](O)[C@H]5O)[C@@H](O)[C@H](O)[C@H]4O)cc3O2)cc1OC | inactive | inactive | inactive |  | inactive | inactive | inactive |  |  | inactive | inactive | inactive | inactive | inactive | inactive |  | inactive |  | 
CC(=O)OCCC(C)C | inactive | inactive | inactive |  |  | inactive | inactive |  | inactive | inactive | inactive | inactive | inactive | inactive | inactive |  |  |  | 
